# How the values were obtained:
# Assay in all cases: DAPPL (digital affinity profiling via proximity ligation, sequencing); 10 mM Tris-HCl pH 7.5, 50 mM NaCl, 1 mM DTT, 4% glycerol, room temperature, 30 min; GST-TFs on glutathione beads, 16-mer random dsDNA library, 0.1% formaldehyde crosslink after washing; high values mean tight binding
# Conditions in all cases: protein: recombinant; tags: N-terminal GST; dsDNA, one strand shown
# [1] = biological target: T1, ELK1 (Homo sapiens, UniProt P19419 1-428)
# T1 sequence: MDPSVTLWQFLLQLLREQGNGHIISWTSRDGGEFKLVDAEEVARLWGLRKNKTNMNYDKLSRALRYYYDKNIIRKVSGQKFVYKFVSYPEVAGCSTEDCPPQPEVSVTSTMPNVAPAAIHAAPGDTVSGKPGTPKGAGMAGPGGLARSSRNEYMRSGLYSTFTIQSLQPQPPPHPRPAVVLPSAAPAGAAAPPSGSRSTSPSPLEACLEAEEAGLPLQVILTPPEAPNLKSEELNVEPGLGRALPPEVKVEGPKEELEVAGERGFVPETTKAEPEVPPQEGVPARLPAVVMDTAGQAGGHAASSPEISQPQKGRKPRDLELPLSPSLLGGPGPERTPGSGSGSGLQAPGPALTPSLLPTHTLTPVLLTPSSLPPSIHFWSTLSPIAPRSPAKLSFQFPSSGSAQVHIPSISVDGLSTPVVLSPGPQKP
# Procedure, shortened: (§1)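 A tag-only sample was pooled with DNA-barcoded human transcription factors that had been expressed in yeast as GST fusions and captured on glutathione beads. The pools were incubated for 30 min at room temperature with 200 nmole of a random double-stranded 16-mer DNA library in Tris/NaCl/DTT/glycerol buffer, then washed, crosslinked with 0.1% formaldehyde, proximity-ligated (BsaI/T4 ligase, 1 h, 37 °C), PCR-amplified and sequenced on an Illumina NextSeq500. Binding signal is each hexamer's read frequency for a factor divided by its frequency for the tag-only sample.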
# [2] = biological target: T2, GABPA (Homo sapiens, UniProt Q06546 1-454)
# T2 sequence: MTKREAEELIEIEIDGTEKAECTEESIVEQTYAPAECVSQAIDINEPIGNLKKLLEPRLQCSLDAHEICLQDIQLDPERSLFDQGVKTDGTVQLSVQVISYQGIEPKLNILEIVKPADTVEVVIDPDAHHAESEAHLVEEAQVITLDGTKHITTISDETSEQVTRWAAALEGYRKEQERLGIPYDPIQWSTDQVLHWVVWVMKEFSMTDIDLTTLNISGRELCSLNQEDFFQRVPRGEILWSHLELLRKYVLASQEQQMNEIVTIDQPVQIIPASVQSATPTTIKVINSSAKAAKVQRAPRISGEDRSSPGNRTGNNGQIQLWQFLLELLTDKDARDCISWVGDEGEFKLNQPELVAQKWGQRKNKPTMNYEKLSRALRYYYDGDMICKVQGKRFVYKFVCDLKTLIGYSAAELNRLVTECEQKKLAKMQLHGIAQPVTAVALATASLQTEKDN
# Procedure, shortened: as §1
# [3] = biological target: T3, ERG (Homo sapiens, UniProt P11308 1-479)
# T3 sequence: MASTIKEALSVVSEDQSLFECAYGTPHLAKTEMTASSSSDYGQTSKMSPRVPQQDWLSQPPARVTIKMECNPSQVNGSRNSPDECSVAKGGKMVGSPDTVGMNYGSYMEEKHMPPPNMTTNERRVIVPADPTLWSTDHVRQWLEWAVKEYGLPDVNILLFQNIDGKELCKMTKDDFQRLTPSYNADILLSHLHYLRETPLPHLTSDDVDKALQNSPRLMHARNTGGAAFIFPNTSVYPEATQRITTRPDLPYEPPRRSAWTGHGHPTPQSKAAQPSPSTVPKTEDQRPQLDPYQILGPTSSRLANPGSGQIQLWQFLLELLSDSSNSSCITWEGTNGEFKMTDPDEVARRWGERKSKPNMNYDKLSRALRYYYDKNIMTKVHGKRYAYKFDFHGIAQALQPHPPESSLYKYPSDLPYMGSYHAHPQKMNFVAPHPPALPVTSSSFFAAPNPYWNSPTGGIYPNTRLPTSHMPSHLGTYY
# Procedure, shortened: as §1
# [4] = biological target: ELF1 (Homo sapiens, UniProt P32519 1-619)
# Chain of ELF1 (P32519 whole entry): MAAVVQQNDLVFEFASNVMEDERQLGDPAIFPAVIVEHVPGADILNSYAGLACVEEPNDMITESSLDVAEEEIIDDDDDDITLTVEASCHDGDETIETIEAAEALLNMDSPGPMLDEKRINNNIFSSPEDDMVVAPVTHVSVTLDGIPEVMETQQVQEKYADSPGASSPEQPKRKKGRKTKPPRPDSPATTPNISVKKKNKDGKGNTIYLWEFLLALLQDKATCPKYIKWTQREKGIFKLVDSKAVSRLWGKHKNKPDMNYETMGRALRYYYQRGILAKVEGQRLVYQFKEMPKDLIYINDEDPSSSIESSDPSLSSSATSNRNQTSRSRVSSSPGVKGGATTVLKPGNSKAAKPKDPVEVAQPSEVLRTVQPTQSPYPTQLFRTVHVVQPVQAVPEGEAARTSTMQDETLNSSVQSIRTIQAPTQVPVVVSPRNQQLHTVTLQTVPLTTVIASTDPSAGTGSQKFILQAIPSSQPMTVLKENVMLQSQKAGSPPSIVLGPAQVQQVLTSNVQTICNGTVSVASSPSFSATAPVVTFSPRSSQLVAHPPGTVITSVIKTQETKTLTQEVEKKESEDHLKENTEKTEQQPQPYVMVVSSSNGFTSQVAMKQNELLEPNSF
# Procedure, shortened: as §1
# [5] = biological target: T4, EHF (Homo sapiens, UniProt Q9NZC4 1-300)
# T4 sequence: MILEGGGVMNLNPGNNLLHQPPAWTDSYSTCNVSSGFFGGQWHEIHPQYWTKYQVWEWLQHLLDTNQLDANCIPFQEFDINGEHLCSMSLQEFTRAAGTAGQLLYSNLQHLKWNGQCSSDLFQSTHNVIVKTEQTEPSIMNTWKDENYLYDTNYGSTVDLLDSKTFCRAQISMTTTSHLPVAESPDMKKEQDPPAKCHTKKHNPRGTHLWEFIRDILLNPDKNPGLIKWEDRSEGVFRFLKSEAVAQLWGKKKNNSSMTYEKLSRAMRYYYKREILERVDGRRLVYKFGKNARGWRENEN
# Procedure, shortened: as §1
# [6] = biological target: SPIB (Homo sapiens, UniProt Q01892 1-262)
# Chain of SPIB (Q01892 whole entry): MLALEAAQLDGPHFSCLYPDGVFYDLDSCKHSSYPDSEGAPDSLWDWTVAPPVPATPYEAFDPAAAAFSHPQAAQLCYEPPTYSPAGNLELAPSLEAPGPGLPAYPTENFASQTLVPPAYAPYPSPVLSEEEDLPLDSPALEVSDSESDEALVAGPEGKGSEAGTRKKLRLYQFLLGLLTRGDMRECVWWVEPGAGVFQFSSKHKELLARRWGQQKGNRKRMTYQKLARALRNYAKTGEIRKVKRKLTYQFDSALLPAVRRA
# Procedure, shortened: as §1
# [7] = biological target: T5, FEV (Homo sapiens, UniProt Q99581 1-238)
# T5 sequence: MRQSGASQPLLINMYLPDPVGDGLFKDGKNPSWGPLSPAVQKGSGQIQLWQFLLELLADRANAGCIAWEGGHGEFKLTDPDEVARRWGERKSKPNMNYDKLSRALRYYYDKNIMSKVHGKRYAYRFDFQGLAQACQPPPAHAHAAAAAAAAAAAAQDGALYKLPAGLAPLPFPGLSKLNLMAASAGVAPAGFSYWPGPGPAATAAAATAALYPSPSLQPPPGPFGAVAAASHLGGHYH
# Procedure, shortened: as §1
# [8] = biological target: ETV5 (Homo sapiens, UniProt P41161 1-510)
# Chain of ETV5 (P41161 whole entry): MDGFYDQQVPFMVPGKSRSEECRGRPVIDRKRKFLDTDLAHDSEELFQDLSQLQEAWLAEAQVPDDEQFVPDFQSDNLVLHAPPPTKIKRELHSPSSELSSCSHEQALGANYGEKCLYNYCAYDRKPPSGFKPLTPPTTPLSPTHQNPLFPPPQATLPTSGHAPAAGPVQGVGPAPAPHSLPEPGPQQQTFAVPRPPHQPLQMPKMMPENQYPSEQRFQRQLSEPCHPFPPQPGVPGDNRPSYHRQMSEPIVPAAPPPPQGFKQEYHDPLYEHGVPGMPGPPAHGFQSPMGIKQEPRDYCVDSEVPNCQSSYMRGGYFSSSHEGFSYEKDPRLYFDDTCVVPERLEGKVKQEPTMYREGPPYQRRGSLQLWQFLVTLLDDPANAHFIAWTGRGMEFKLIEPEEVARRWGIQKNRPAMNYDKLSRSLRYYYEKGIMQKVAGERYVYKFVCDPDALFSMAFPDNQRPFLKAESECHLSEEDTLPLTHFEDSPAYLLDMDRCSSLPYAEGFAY
# Procedure, shortened: as §1
# [9] = biological target: ELF4 (Homo sapiens, UniProt Q99607 1-663)
# Chain of ELF4 (Q99607 whole entry): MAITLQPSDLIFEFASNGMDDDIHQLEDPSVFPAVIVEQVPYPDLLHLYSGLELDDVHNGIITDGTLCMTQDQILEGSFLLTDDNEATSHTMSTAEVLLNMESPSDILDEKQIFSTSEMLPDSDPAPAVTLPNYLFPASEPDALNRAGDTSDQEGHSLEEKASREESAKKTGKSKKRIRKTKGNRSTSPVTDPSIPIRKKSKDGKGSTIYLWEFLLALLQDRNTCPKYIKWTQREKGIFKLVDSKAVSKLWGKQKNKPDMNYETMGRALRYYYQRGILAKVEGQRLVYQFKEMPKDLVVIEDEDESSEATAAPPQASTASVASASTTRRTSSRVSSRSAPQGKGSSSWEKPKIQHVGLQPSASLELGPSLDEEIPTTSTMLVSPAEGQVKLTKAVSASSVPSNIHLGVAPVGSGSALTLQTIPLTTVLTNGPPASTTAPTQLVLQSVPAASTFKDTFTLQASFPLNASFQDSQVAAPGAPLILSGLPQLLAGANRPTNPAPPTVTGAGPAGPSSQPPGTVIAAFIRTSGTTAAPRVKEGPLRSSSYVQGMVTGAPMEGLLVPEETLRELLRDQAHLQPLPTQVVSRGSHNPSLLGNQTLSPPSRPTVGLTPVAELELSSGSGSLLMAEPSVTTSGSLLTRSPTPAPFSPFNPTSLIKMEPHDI
# Procedure, shortened: as §1
# [10] = biological target: T6, ELK4 (Homo sapiens, UniProt P28324-2 1-405)
# T6 sequence: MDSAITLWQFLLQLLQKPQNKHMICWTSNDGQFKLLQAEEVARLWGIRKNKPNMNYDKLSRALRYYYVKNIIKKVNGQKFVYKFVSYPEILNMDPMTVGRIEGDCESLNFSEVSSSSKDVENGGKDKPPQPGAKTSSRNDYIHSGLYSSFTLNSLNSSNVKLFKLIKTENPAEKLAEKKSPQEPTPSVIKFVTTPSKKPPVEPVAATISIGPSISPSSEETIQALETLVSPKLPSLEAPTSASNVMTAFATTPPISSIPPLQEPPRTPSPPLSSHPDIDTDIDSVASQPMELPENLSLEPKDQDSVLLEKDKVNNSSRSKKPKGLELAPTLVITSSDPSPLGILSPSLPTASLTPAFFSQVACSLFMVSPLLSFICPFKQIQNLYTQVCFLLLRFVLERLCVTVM
# Procedure, shortened: as §1
sequence,measurement,setting,value
TCAAGT,binding signal,[1],"1.14 fold enrichment (6-mer frequency, TF over GST control)"
same,binding signal,[2],"1.07 fold enrichment (6-mer frequency, TF over GST control)"
same,binding signal,[3],"1.04 fold enrichment (6-mer frequency, TF over GST control)"
same,binding signal,[4],"1.02 fold enrichment (6-mer frequency, TF over GST control)"
same,binding signal,[5],"1.12 fold enrichment (6-mer frequency, TF over GST control)"
same,binding signal,[6],"1.08 fold enrichment (6-mer frequency, TF over GST control)"
same,binding signal,[7],"1.05 fold enrichment (6-mer frequency, TF over GST control)"
same,binding signal,[8],"1.07 fold enrichment (6-mer frequency, TF over GST control)"
same,binding signal,[9],"1.13 fold enrichment (6-mer frequency, TF over GST control)"
same,binding signal,[10],"1.19 fold enrichment (6-mer frequency, TF over GST control)"
